Assay outcomes deposited in PubChem by National Center for Advancing Translational Sciences (NCATS).
This is a sample that favours compounds with a hit; in the whole collection about 2.6% have one here.
Cruzain Triton – blocks cruzain activity in presence of Triton detergent. Potency, µM, for the others: max response, negative = inhibition, most hits filed as inhibitors. AID 1478. hit rate 0.43% among 200,000. purified cruzain, Z-FR-AMC fluorescence, 0.01% Triton;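 also: plate controls were neutral wells for no effect and buffer without enzyme for full effect; nearly all actives have a fitted effect of over 40% in size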
Target sequence (P25779 123-467 limits assumed): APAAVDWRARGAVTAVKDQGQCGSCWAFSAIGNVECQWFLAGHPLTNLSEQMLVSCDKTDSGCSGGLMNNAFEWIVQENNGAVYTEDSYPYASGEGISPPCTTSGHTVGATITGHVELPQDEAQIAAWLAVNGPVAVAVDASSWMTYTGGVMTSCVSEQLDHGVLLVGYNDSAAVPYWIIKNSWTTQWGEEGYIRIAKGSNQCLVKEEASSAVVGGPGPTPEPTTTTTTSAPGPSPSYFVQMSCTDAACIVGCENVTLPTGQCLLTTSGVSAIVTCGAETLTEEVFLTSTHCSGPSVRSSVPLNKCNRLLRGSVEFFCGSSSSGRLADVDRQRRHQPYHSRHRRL
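Read-out: AMC fluorescence (360 nm excitation, 450 nm emission), four reads over 2 min, first-to-third difference used. Conditions: cruzain 1.5 nM, Z-FR-AMC 2 uM, pH 5.5 acetate, 5 mM DTT, 0.01% Triton X-100.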
Cruzain noTriton – blocks cruzain activity in detergent-free assay. P25779. purified cruzain, Z-FR-AMC fluorescence, no detergent. hit rate 2.3% among 200,000. Potency, µM, for inactives: max response, negative = inhibition, actives largely listed as inhibitors;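 also: plate controls were enzyme without inhibitor for no effect and buffer without enzyme for full effect; nearly all actives have a fitted effect of over 40% in size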
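Purified cruzain at 1.5 nM, pre-incubated 15 min with compound at room temperature in 100 mM sodium acetate pH 5.5, 5 mM DTT, 0.00005% Triton X-100. Reaction started with 2 uM Z-FR-AMC; AMC fluorescence increase over 60 s gives rate.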
* hit, by the source's call. Calls follow the shape of the dose curve; as a rule, active = well fitted curve in the direction sought with a large enough effect; inconclusive = small, poorly fitted or top-dose-only effect, or another doubt; inactive = no such curve, though single readings can be large; an effect the other way counts as inactive or inconclusive. Potency is read from the fitted curve at half-maximal effect.

`Cc1ccc([N+](=O)[O-])c(Oc2ncnc3c2oc2ccccc23)c1` gave Cruzain Triton 1% and Cruzain noTriton 1%.
N#Cc1cc(-c2ccccc2)nc(Oc2ccccc2)n1 was read as Cruzain Triton 16µM* and Cruzain noTriton -25%.
Screening Cc1c(C(=O)Oc2ccc(Br)cc2)sc2ncn(Cc3ccccc3F)c(=O)c12 returned Cruzain Triton -1% and Cruzain noTriton -4%.
For Nc1ccc(-c2ccc(Nc3cc(S(=O)(=O)O)c(N)c4c3C(=O)c3ccccc3C4=O)cc2)c(S(=O)(=O)O)c1 the results were Cruzain Triton 3% and Cruzain noTriton -1%.
`CCCCCCn1c(O)c(/C=C2\C=NN=C2c2ccccc2)sc1=S` gave Cruzain Triton 2% and Cruzain noTriton 16µM*.
For COc1ccc(-n2c(=O)c(CCc3ccccc3)nc3cnc(N4CCOCC4)nc32)cc1 the results were Cruzain Triton 2% and Cruzain noTriton -14%.
CCc1cc(-c2n[nH]c(C)c2-c2ccc3c(c2)OCCO3)c(O)cc1O was read as Cruzain Triton -6% and Cruzain noTriton 3%.
For Cc1ccc(N2CCN(c3c(CN4CCCC4)c(=O)oc4ccccc34)CC2)c(C)c1 the results were Cruzain Triton 0% and Cruzain noTriton -29%.
`COc1ccc(OCC(=O)Nc2nc3ccccc3[nH]2)cc1` gave Cruzain Triton 2% and Cruzain noTriton -9%.
Screening O=C(CCN1CCc2ccccc21)c1ccc2c(c1)OCCO2 returned Cruzain Triton -2% and Cruzain noTriton 7.9µM*.
`Cc1cc(C(=O)CSc2nnc(NCc3ccccc3)s2)c(C)n1C` gave Cruzain Triton -1% and Cruzain noTriton -12%.
For Cc1cc(NC(=O)CSc2nnc(Nc3ccccc3)s2)no1 the results were Cruzain Triton 0% and Cruzain noTriton 16µM*.
Screening Cc1[nH]c2c(C)cccc2c1CCNC(=O)c1ccc2c(c1[N+](=O)[O-])C(=O)c1ccccc1C2=O returned Cruzain Triton 3% and Cruzain noTriton 7.9µM*.
Screening CCOC(=O)C1=C(CSCC(=O)OC)NC(=O)NC1c1cc(C)ccc1C (configuration not stated) returned Cruzain Triton 5% and Cruzain noTriton -5%.
`Cc1ccc(Cl)cc1NC(=O)Cn1nnc2sc3c(c2c1=O)CCC(C(C)(C)C)C3` (configuration not stated) gave Cruzain Triton -4% and Cruzain noTriton 25µM*.
For CCOC(=O)c1c(-c2cccc([N+](=O)[O-])c2)csc1NC(=O)CCCOc1ccccc1 the results were Cruzain Triton -4% and Cruzain noTriton 32µM*.
O=C(Nc1ccc2c(c1)OCCO2)c1c(F)cccc1F was read as Cruzain Triton -1% and Cruzain noTriton -13%.
CCN(CC)CCNC(=O)c1cc2c(=O)n(C)c3ccccc3c2n1C was read as Cruzain Triton -17% and Cruzain noTriton 1%.
`COc1ccc(CNC(=O)c2ccc3c(c2)N(Cc2ccccc2F)C(=O)c2ccccc2S3(=O)=O)cc1` gave Cruzain Triton -1% and Cruzain noTriton 25µM*.
For COCCNc1ccc(-c2nc(-c3ccncc3)no2)cc1[N+](=O)[O-] the results were Cruzain Triton -6% and Cruzain noTriton 18%.
Screening CCOc1cc(/C=N/NC(N)=O)cc(Br)c1OCc1ccccc1 returned Cruzain Triton 4% and Cruzain noTriton -3%.
Screening COc1ccc(CNC(=O)c2cc3c(=O)n(Cc4cccs4)ccc3nc2C)cc1 returned Cruzain Triton -6% and Cruzain noTriton inconclusive.
`C[C@H](O)CON1C(=O)c2ccccc2C1=O` gave Cruzain Triton 2% and Cruzain noTriton -3%.
`Cc1cccc(OCC(=O)NCCc2nc3ccccc3[nH]2)c1C` gave Cruzain Triton 4µM* and Cruzain noTriton 3%.
For Fc1ccccc1-n1[nH]nnc1=S the results were Cruzain Triton 20µM* and Cruzain noTriton 13µM*.
For C=C(C)CN(CC)c1nc(N)c2c(N)nc3c(c2c1C#N)CC(=O)N3C12CC3CC(CC(C3)C1)C2 the results were Cruzain Triton -3% and Cruzain noTriton 4µM*.
For O=C(O)CNCCc1ccccc1 the results were Cruzain Triton 3% and Cruzain noTriton -5%.
`CCOC(=O)C1=C(N)n2c(s/c(=C/c3ccccc3)c2=O)=C(C(=O)OCC)C1c1ccccc1` (configuration not stated) gave Cruzain Triton -2% and Cruzain noTriton -9%.
`COc1cc(C2C(C#N)=C(N)Oc3c2ccc2ccccc32)ccc1OCC(=O)Nc1ccccc1C` (configuration not stated) gave Cruzain Triton 1% and Cruzain noTriton 13µM*.
Screening COCCNC(=O)c1ccc2c(c1)N(Cc1cccc(Cl)c1)C(=O)c1ccccc1S2=O (configuration not stated) returned Cruzain Triton -2% and Cruzain noTriton 12%.
`O=C(Nc1nc2ccc(SC(F)F)cc2s1)c1ccc(NS(=O)(=O)c2ccc(F)c(F)c2)cc1` gave Cruzain Triton -1% and Cruzain noTriton 32µM*.
Screening CCOc1ccc(N2CC(c3nc4ccccc4n3CCCOc3ccccc3OC)CC2=O)cc1 (configuration not stated) returned Cruzain Triton -8% and Cruzain noTriton 21%.
For COc1cc(OC)cc(N2C(=O)N(Cc3ccc(C(C)(C)C)cc3)c3ccccc3S2(=O)=O)c1 the results were Cruzain Triton 1% and Cruzain noTriton 4µM*.
Screening Cc1ccc2oc(-c3ccccc3C(=O)O)cc(=O)c2c1 returned Cruzain Triton -3% and Cruzain noTriton -13%.
Cn1nnnc1SCCCNCc1cccc(OCc2ccc(F)cc2)c1 was read as Cruzain Triton 3% and Cruzain noTriton -4%.
`CCN(CC)CCOC(=O)c1ccc(NC(=O)Cn2ncc3c2-c2cc(C)ccc2OC3)cc1` gave Cruzain Triton -3% and Cruzain noTriton 1%.
CCC1CCCCN1S(=O)(=O)c1ccc(NC(=O)c2cc(=O)c3c(C)cc(C)cc3o2)cc1 (configuration not stated) was read as Cruzain Triton -3% and Cruzain noTriton inconclusive.
Cc1cccc(N2CCN(S(=O)(=O)c3ccc(F)c(C(=O)Nc4cccc(Cl)c4C)c3)CC2C)c1 (configuration not stated) was read as Cruzain Triton 1% and Cruzain noTriton 13µM*.
Cc1ccc(C(=O)c2sc(Nc3ccccc3F)c(S(=O)(=O)c3ccccc3)c2N)c(C)c1 was read as Cruzain Triton -3% and Cruzain noTriton 6.3µM*.
Cc1csc2nc(-c3cccc(NS(C)(=O)=O)c3)cn12 was read as Cruzain Triton -1% and Cruzain noTriton -6%.
CCc1ccc(CNC(=O)Cc2ccc(NC(=O)N3CCSc4ncccc43)cc2)cc1 was read as Cruzain Triton -11% and Cruzain noTriton -8%.
For CCCn1c(=N)c(C(=O)NC(C)c2ccccc2)cc2c(=O)n3ccccc3nc21 (configuration not stated) the results were Cruzain Triton -4% and Cruzain noTriton 3%.
Screening COC(=O)[C@@]1(Cc2ccccc2)[C@H]2c3cc(C(=O)N(C)C)n(CCN4CNCC4=O)c3C[C@H]2CN1C(=O)c1ccccc1 returned Cruzain Triton 5% and Cruzain noTriton inconclusive.
Screening Cc1cccc(NC(=O)c2cc3c([nH]c4ccccc43)c(C)n2)c1C returned Cruzain Triton 0% and Cruzain noTriton inconclusive.
`CCc1cc2c(=O)[nH]c(Cc3ccccc3)nc2s1` gave Cruzain Triton -2% and Cruzain noTriton inconclusive.
